In PubChem BioAssay (EPA / NIEHS):
Inconclusive results are not listed. Calls of active or inactive are those of the source. The calls were made as follows: active = hit-call score of the fitted dose curve at least 0.9, where 1 is the maximum; inconclusive = response in the unintended direction; inactive = score below 0.9.

The compounds below were run against Peroxisome proliferator-activated receptor gamma (Homo sapiens) (UniProt P37231) (assay: NVS_NR_hPPARg: NovaScreen (NVS) Nuclear Receptor Binding Assay for human Peroxisome Proliferator-activated Receptor gamma (PPARg) (AID 2283370)).
Sequence of Peroxisome proliferator-activated receptor gamma (Homo sapiens) (P37231 whole entry, looked up): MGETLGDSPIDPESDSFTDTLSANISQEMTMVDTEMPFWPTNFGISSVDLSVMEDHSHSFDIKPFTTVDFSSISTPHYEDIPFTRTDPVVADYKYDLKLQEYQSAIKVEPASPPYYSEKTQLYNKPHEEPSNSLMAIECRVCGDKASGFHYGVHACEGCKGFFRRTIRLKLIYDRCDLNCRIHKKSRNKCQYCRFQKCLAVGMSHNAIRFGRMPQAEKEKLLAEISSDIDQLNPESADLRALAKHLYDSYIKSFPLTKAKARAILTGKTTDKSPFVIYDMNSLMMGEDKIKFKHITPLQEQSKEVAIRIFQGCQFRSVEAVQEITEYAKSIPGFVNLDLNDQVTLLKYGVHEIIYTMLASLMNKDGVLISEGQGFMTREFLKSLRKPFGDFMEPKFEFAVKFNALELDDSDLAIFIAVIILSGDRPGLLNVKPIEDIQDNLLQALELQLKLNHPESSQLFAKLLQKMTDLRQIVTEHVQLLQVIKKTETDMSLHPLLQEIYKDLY
Protocol: NVS_NR_hPPARg is a biochemical, single-readout assay that uses extracted gene-proteins in a cell-free assay. Measurements were taken 2 hours after chemical dosing in a 384-well plate.NVS_NR_hPPARg is one of one assay component(s) measured or calculated from the NVS_NR_hPPARg assay. It is designed to make measurements of fluorescent polarization, a form of binding reporter, as detected with fluorescence polarization signals by Fluorescence Polarization technology.Data from the assay component NVS_NR_hPPARg was analyzed into 1 assay endpoint. This assay endpoint, NVS_NR_hPPARg, was analyzed in the positive analysis fitting direction relative to DMSO as the negative control and baseline of activity. Using a type of binding reporter, loss-of-signal activity can be used to understand changes in the binding as they relate to the gene PPARG. Furthermore, this assay endpoint can be referred to as a primary readout, because the performed assay has only produced 1 assay endpoint. To generalize the intended target to other relatable targets, this assay endpoint is annotated to the nuclear receptor intended target family, where the subfamily is non-steroidal.
Binding assays used specific radioligands (tritiated, iodinated) with non-radioactive competitive displacement ligands in agonist or antagonist protocols (as indicated) and various reference compounds and inhibitors to titrate specific binding to receptors and transporters. Most enzyme assays (CYPs, kinases, phosphatases, proteases, HDACs) used recombinant protein and specific substrates (fluorescence mostly, some colorimetric and radioactive) and inhibitors, followed by a biochemical separation of substrate and product. All assays for the biochemical HTS were initially run in duplicate at a single concentration (10 uM for CYP450 assays and 25 uM for all others). […] Each assay was run with positive and negative controls, and concurrent controls on every plate. The follow-up (secondary) screen tested active chemical-pairs in concentration series, as well as a few additional assays not tested in the primary screen, some selected negative inactives, and several cases re-run in the concentration series for confirmatory purposes.

SMILES	AC50	outcome
O=c1c(-c2ccc(O)cc2)coc2cc(O)cc(O)c12	39.4 µM (active)	–
CC[C@H](NC(=O)c1cc(F)ccc1NS(=O)(=O)c1cccc2cccnc12)c1ccccc1	–	inactive
CCCOC(=O)c1cc(O)c(O)c(O)c1	–	inactive
O=C(O)c1ccccc1-n1cc(C(=O)O)c(=O)c2cc(Nc3c(F)cc(F)cc3Cl)c(Cl)cc21	–	inactive
CCCCCc1ccc(N)cc1	–	inactive
CC(C)(C)c1csc(-c2cc3cc(OCc4ccccc4CC(=O)O)ccc3o2)n1	0.00229 µM (active)	–
CC1=CC(=O)/C(=C(/C)O)C(=O)O1	–	inactive
Cc1cc(F)ccc1-c1cc(N2CC[C@@H](O)[C@H]2CO)ncc1N(C)C(=O)C(C)(C)c1cc(C(F)(F)F)cc(C(F)(F)F)c1	–	inactive
Cc1c2ccccc2c(C)c2c1ccc1ccccc12	–	inactive
CN(C)c1ccc(C(=C2C=CC(=[N+](C)C)C=C2)c2ccc(N(C)C)cc2)cc1	1.4 µM (active)	–
Cc1oc2c(NC(=O)c3c(Cl)cccc3Cl)cccc2c1C(C)(C)O	–	inactive
CC(C)(O)c1ccc(CNC(=O)c2cccnc2Oc2ccc3nonc3c2)cc1	–	inactive
O=C1CCC(C2CCCCC2)CC1	–	inactive
c1ccc2ccccc2c1	–	inactive
CC1(C)NC(=O)N(c2ccc([N+](=O)[O-])c(C(F)(F)F)c2)C1=O	–	inactive
O=C(O)Cc1cc(I)c(Oc2ccc(O)c(I)c2)c(I)c1	–	inactive
O=CCCCC=O	–	inactive
C[C@]12CC[C@@H]3c4ccc(O)cc4CC[C@H]3[C@@H]1CC[C@H]2O	–	inactive
CCCCCCCCOC(=O)c1cc(O)c(O)c(O)c1	25 µM (active)	–
CCCCCCCC[Si](OCC)(OCC)OCC	–	inactive
O=C1O[C@H]([C@@H](O)CO)C(O)=C1O	–	inactive
CN1C(=O)N(c2ccccc2Br)Cc2cnc(Nc3ccc4c(c3)OCC(CO)O4)nc21 (stereo not drawn)	25 µM (active)	–
NCc1cccc(C2CCN(C(=O)c3ccc(C#Cc4ccccc4F)o3)CC2)c1	5.98 µM (active)	–
Oc1ccc2ccccc2c1	–	inactive
O=C(O)Cn1c(=O)n(Cc2ccc(Br)cc2F)c(=O)c2ccc(Cl)cc21	42.4 µM (active)	–
CCCCOC(=O)c1ccc(O)cc1	–	inactive
c1ccc2n[nH]nc2c1	–	inactive
CCCCCCCCCCCC[N+](C)(C)C	–	inactive
